TSHR ag = TSH receptor (human) agonism; Potency, µM (highest dose often 57.1 µM), usual class: activators; HEK293-CNG-TSHR cells (CNG channel as cAMP sensor), membrane potential dye, cAMP; P16473; 73,000 tested, 0.48% active; AID 926; active = well fitted activation curve with a large enough effect in the main read-out, with a control signal flat, not every such curve was filed as active; inconclusive = small, poorly fitted or top-dose-only effect, or a change in a side signal; inactive = no such curve, though single readings can be large or run the other way; reference of the percent scale not stated here;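 also: the control signal comes from parental cells without the receptor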
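HEK 293 cells stably expressing TSHR and a cAMP-gated CNG channel; parental CNG-only cells as counterscreen. Cells preloaded 60 min with membrane potential dye plus 100 uM RO 20-1724, then compound 30 min; fluorescence read at 590 nm.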
ERK AVP inh = blocks ERK signaling stimulated by vasopressin. AID 995. Potency, µM (doses to about 57.5 µM), actives largely listed as inhibitors. 72,000 tested, 0.99% active. HEK293-V1b, vasopressin-stimulated pERK AlphaScreen; also: nearly all actives have a fitted effect of over 55% in size
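HEK293 cells stably expressing V1b receptor, preincubated 30 min at 37 °C with compound, then stimulated 5 min with 25 nM vasopressin. Phospho-ERK by AlphaScreen SureFire after 5 h RT; normalized to DMSO and vasopressin; AC50 by Hill fit.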
Luciferase inh = blocks Photinus pyralis firefly luciferase activity | P08659 | purified firefly luciferase, luminescence, 8 min | Potency, µM (doses to about 57.1 µM), usual class: inhibitors | 72,000 tested, 2.2% active | AID 411; also: nearly all actives have a fitted effect of over 40% in size
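Inhibition of light generation by firefly luciferase from ATP and luciferin was profiled with concentration-response curves per sample, ATP held at 10 uM within the enzyme's linear range. Plates were read by luminescence after an 8-minute ambient incubation.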
Tau filament bind = tau filament binding; Potency, µM (titrated, usually from 57.1 µM); P10636; AID 596; 71,000 tested, 2% active; recombinant tau filaments, thioflavin S fluorescence, 15 h; filaments grown with octadecylsulfate alongside compound;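 also: actives lower thioflavin S fluorescence by blocking filaments or displacing dye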
Target sequence (P10636 whole entry, looked up): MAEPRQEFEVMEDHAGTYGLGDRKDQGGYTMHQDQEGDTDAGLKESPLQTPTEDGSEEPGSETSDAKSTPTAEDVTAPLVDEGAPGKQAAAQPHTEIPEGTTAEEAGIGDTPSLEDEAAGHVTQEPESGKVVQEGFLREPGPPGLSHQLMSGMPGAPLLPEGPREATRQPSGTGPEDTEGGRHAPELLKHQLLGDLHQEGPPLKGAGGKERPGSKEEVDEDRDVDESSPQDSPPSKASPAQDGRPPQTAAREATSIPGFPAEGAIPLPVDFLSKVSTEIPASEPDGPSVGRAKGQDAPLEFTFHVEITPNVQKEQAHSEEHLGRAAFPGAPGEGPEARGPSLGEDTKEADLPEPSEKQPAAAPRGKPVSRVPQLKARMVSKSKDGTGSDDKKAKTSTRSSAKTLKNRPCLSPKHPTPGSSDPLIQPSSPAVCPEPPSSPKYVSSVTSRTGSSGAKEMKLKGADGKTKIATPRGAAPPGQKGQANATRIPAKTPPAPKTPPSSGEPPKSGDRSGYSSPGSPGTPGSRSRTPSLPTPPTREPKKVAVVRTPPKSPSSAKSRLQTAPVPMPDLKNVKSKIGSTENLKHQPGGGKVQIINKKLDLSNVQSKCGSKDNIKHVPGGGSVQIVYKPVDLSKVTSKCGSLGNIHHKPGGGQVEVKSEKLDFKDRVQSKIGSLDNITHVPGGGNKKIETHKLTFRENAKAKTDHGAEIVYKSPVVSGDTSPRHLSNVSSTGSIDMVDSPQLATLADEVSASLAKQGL
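His-tagged recombinant human tau (exons 2, 3, 10; 1 uM final) fibrillized with 30 uM sodium octadecylsulfate, 15 h at 37 C, in pH 7.4 HEPES buffer with 10 uM thioflavine S and 5 mM DTT. Reduced ThS fluorescence (450/510 nm) marks activity.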
PK Bst = alters activity of Bacillus stearothermophilus pyruvate kinase | Potency, µM | AID 361 | purified pyruvate kinase, luminescence ATP production; ribose 5-phosphate activator present at AC10 | 51,000 tested, 1.2% active; in the data active = potency below about 11 µM; inconclusive = mostly about 12 µM to 25 µM;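 the screen sought inhibitors and activators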
HEK293 cAMP ctrl = counter-screen for TSHR agonists: cAMP increase in parental HEK293; parental HEK293 CNG cAMP sensor, membrane potential fluorescence; Potency, µM (top dose mostly 57.1 µM), usual class: activators; 73,000 tested, 2.5% active; AID 938; also: nearly all actives have a fitted effect of over 55% in size
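Parental HEK 293 cells stably expressing a cAMP-gated CNG channel were loaded with membrane potential dye containing 100 uM RO 20-1724 for 60 min. Compound added for 30 min; depolarization read as fluorescence intensity at 590 nm.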
Hits are given with their value; ! = not confirmed by another sample; [ ] = dose if it differs, or a comment. Compounds with a hit are over-represented: about 7.2% of the library has one in this group of screens. Unless noted, calls follow the shape of the dose curve; as a rule, active = well fitted curve in the direction sought with a large enough effect; inconclusive = small, poorly fitted or top-dose-only effect, or another doubt; inactive = no such curve, though single readings can be large; an effect the other way counts as inactive or inconclusive.

What do the screens show for `Nc1cccc2cc(S(=O)(=O)Nc3ccc(C(=O)O)cc3)ccc12`?
TSHR ag: inactive[11.4 µM]; ERK AVP inh: inactive[11.5 µM]; Luciferase inh: inactive[11.4 µM]; Tau filament bind: inactive[11.4 µM]; HEK293 cAMP ctrl: inactive[11.4 µM]

Results for COc1ccc2c(c1)CCc1c(-c3noc4c3CCc3cc(OC)ccc3-4)noc1-2 ?
TSHR ag: inactive[11.4 µM]; ERK AVP inh: inactive[11.5 µM]; Luciferase inh: inactive[11.4 µM]; Tau filament bind: inactive[11.4 µM]; HEK293 cAMP ctrl: inactive[11.4 µM]

What do the screens show for `CCOC(=O)C1CCN(c2c(Nc3ccc4c(c3)OCCO4)c(=O)c2=O)CC1`?
TSHR ag: inactive; ERK AVP inh: inactive; Luciferase inh: inactive; Tau filament bind: inactive; HEK293 cAMP ctrl: inactive

Results for CCN(CC)S(=O)(=O)c1ccc(C(=O)Nc2ccc3c(c2)OCCO3)cc1 ?
TSHR ag: inactive[11.4 µM]; ERK AVP inh: inactive; Luciferase inh: inactive; Tau filament bind: inactive; PK Bst: inactive; HEK293 cAMP ctrl: inactive

What do the screens show for `CCOc1ccc(-c2n[nH]c(C)c2Oc2ccc(OC)cc2)c(O)c1`?
TSHR ag: inactive; ERK AVP inh: 39.8µM; Luciferase inh: inactive; Tau filament bind: inconclusive; PK Bst: inactive; HEK293 cAMP ctrl: inactive

How did COc1ccc2c(c1)Cc1cc(N=[N+]([O-])c3ccc4c(c3)Cc3cc(OC)ccc3-4)ccc1-2 do in these assays?
TSHR ag: inactive[11.4 µM]; ERK AVP inh: inactive[11.5 µM]; Luciferase inh: inactive[11.4 µM]; Tau filament bind: 3.2µM; HEK293 cAMP ctrl: inactive[11.4 µM]

How did COc1nc(C#N)nc(N(C)C)n1 do in these assays?
TSHR ag: inactive[11.4 µM]; ERK AVP inh: inactive; Luciferase inh: inactive; Tau filament bind: 13µM; PK Bst: inactive; HEK293 cAMP ctrl: inactive

What do the screens show for `COc1ccc(NC(=O)C2CCN(c3nc(C)nc4c3CCC4)CC2)cc1`?
TSHR ag: inconclusive; ERK AVP inh: inactive; Luciferase inh: inactive; Tau filament bind: inactive; PK Bst: inactive; HEK293 cAMP ctrl: 32µM

Results for CCOC(=O)c1c(C)n(C)c2ccc(O)c(CN3CCCCC3)c12 ?
Luciferase inh: inactive; PK Bst: inactive

Results for CCOC(=O)CCN1C(=O)[C@H]2[C@H]3[C@H](O)[C@H](O)C/C(=N/OC[C@@H](O)COCc4ccco4)[C@@H]3CC[C@@H]2C1=O ?
TSHR ag: inactive[11.4 µM]; ERK AVP inh: inactive[11.5 µM]; Luciferase inh: inactive[11.4 µM]; HEK293 cAMP ctrl: inactive[11.4 µM]

How did CCCCCc1cc(O)c2c(C)cc(=O)oc2c1 do in these assays?
TSHR ag: inconclusive; ERK AVP inh: inactive; Luciferase inh: inactive; Tau filament bind: inactive[11.4 µM]; HEK293 cAMP ctrl: 3.16µM

What do the screens show for `COc1cc2c(cc1OC)CN(C(=O)C(C)(C)C)CC2`?
TSHR ag: inactive; ERK AVP inh: inactive; Luciferase inh: inactive; Tau filament bind: inactive; HEK293 cAMP ctrl: inactive

How did CC12CC[C@@H]3c4ccc(OS(=O)(=O)O)cc4CC[C@H]3C1CCC2=O (stereo not given in full) do in these assays?
TSHR ag: inactive; ERK AVP inh: inactive; Luciferase inh: inactive; Tau filament bind: inactive; HEK293 cAMP ctrl: inactive

Results for COCCn1c(SCC(=O)N2CCCc3ccccc32)nnc1-c1ccco1 ?
TSHR ag: inactive; ERK AVP inh: inactive; Luciferase inh: inactive; Tau filament bind: inactive; PK Bst: inactive; HEK293 cAMP ctrl: inactive

Results for COc1ccc(-c2noc(CCC(=O)Nc3cc(Cl)c(OC)cc3OC)n2)cc1 ?
TSHR ag: inactive; ERK AVP inh: inactive; Luciferase inh: 15.8µM; Tau filament bind: inactive; PK Bst: inactive; HEK293 cAMP ctrl: inactive

What do the screens show for `O=C(NC1CCCCC1)C(c1ccco1)N(Cc1cccnc1)C(=O)C1COc2ccccc2O1` (stereo not given)?
TSHR ag: inconclusive; ERK AVP inh: inactive; Luciferase inh: inactive; Tau filament bind: inactive; PK Bst: inactive; HEK293 cAMP ctrl: 16µM

What do the screens show for `COc1ccccc1CCn1c(=O)c(-c2ccccc2)nc2cncnc21`?
TSHR ag: inconclusive; ERK AVP inh: inactive; Luciferase inh: inactive[11.4 µM]; Tau filament bind: inconclusive; HEK293 cAMP ctrl: 3.98µM

How did COc1ccccc1Nc1nnc(SCC(=O)N2CCCC2=O)s1 do in these assays?
TSHR ag: inactive; ERK AVP inh: inactive; Luciferase inh: 20µM; Tau filament bind: inactive; HEK293 cAMP ctrl: inactive

Results for CCc1cc(=O)oc2cc(C)cc(O)c12 ?
TSHR ag: inactive; ERK AVP inh: 25.1µM; Luciferase inh: inactive; Tau filament bind: inactive; HEK293 cAMP ctrl: inactive

How did COC(=O)[C@@]1(Cc2ccc(OC)cc2)[C@H]2c3cc(C(=O)N4CCCC4)n(Cc4cc(F)cc5c4OCOC5)c3C[C@H]2CN1C(=O)c1ccccc1 do in these assays?
TSHR ag: inconclusive; ERK AVP inh: inactive; Tau filament bind: inactive; HEK293 cAMP ctrl: 3.98µM

How did CN1CCN(c2ncc3ncc(=O)n(-c4ccccc4)c3n2)CC1 do in these assays?
TSHR ag: inconclusive; ERK AVP inh: inactive; Luciferase inh: inactive[11.4 µM]; Tau filament bind: inactive; HEK293 cAMP ctrl: inconclusive

What do the screens show for `CCCCNc1ncnc2c1cnn2-c1ccc(Cl)cc1`?
TSHR ag: inactive; Luciferase inh: 10µM; Tau filament bind: inactive; HEK293 cAMP ctrl: inactive

How did CC(C)CCN(C(=O)CNC(=O)c1ccco1)C(C(=O)NC1CCCCC1)c1ccco1 (stereo not given) do in these assays?
TSHR ag: inactive; ERK AVP inh: inactive; Luciferase inh: inactive; Tau filament bind: inactive; PK Bst: inactive; HEK293 cAMP ctrl: inactive

How did CCN(CCO)C[C@H]1CCC[C@H]2CCCC[C@@H]21 do in these assays?
TSHR ag: inactive[11.4 µM]; ERK AVP inh: inactive[11.5 µM]; Luciferase inh: inactive[11.4 µM]; Tau filament bind: inactive[11.4 µM]; HEK293 cAMP ctrl: inactive[11.4 µM]

What do the screens show for `CSc1ncnc2c1ncn2[C@@H]1O[C@@H](CO)[C@H](O)O[C@@H]1O`?
TSHR ag: inactive[11.4 µM]; ERK AVP inh: inactive[11.5 µM]; Luciferase inh: inactive[11.4 µM]; Tau filament bind: inactive[11.4 µM]; HEK293 cAMP ctrl: inactive[11.4 µM]

How did Cn1cccc1C(=O)N1CCC[C@@]2(CCN(Cc3ccc(C#N)cc3)C2)C1 do in these assays?
TSHR ag: inactive; ERK AVP inh: inactive; Luciferase inh: inactive[11.4 µM]; Tau filament bind: inactive; HEK293 cAMP ctrl: inactive

Results for CCOC(=O)C1CCN(CC(=O)Nc2c(C(=O)OC)[nH]c3ccc(Cl)cc23)CC1 ?
TSHR ag: inconclusive; ERK AVP inh: 25µM; Luciferase inh: inactive; Tau filament bind: inactive; PK Bst: inactive; HEK293 cAMP ctrl: inconclusive

How did Cn1c(CNc2ccc(Cl)cc2)nc2ccccc21 do in these assays?
TSHR ag: inactive; ERK AVP inh: inconclusive; Luciferase inh: 13µM; Tau filament bind: inactive; PK Bst: inactive; HEK293 cAMP ctrl: inactive

What do the screens show for `Cc1cc(C)n2nc(C(=O)OCC(=O)Nc3ccc4c(c3)OCO4)nc2n1`?
TSHR ag: inactive; ERK AVP inh: inactive; Luciferase inh: inactive; Tau filament bind: inactive; PK Bst: inactive; HEK293 cAMP ctrl: inactive

Results for CC(C)C[C@@H](CC(=O)N[C@@H](CCC(=O)O)CC(=O)O)NC(=O)[C@@H]1CNCC[C@H]1NC(=O)C[C@@H](NC(=O)C[C@H](Cc1ccccc1)NC(=O)[C@@H]1CNCC[C@H]1N)C(C)C ?
TSHR ag: inactive; Tau filament bind: inactive; HEK293 cAMP ctrl: inactive

Results for CN1CCN(c2ncc3nc(-c4ccc(F)cc4)c(=O)n(Cc4cccs4)c3n2)CC1 ?
TSHR ag: inactive; ERK AVP inh: 20µM; Luciferase inh: inactive[11.4 µM]; Tau filament bind: inactive; HEK293 cAMP ctrl: inactive

Screens (PubChem BioAssay)
